Experiment [1] in a line: binders of probe aFSTL3 on microarray, primary screen, stem cell growth factor project, biochemical, small-molecule microarray, fluorescence 635/667 (AID 1064).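 Also: measures binding of the biotinylated anti-FSTL3 antibody to printed compounds.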 The conditions noted are these: higher = more signal.
The nature of experiment [2]: binders from COS7 lysate, DM2A8 probe, primary screen, torsin A project, cell lysate, small-molecule microarray, fluorescence 635/667 (AID 1065). To be noted: higher = more signal, COS7 lysate expressing mutant human TOR1A.
Experiment [3] in a line: binders of probe aFGF2 on microarray, primary screen, stem cell growth factor project, biochemical, small-molecule microarray, fluorescence 635/667 (AID 1067).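 Also: measures binding of biotinylated aFGF2 protein to printed compounds on slides; z-score merges feature fluorescence and signal-to-noise across triplicate slides.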 To be noted: higher = more signal.
Experiment [4] can be described thus: binders of probe aFGF10 on microarray, primary screen, stem cell growth factor project, biochemical, small-molecule microarray, fluorescence 635/667 (AID 1071).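 Also: score merges 667 nm spot intensity and signal to noise from triplicate slides.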 To be noted: higher = more signal.
Experiment [5] deals with Neurogenic locus notch homolog protein 2 (Homo sapiens) (UniProt Q04721). The experiment is described as follows: Notch2 binders on small-molecule microarrays, primary screen, biochemical, small-molecule microarray, 635 nm fluorescence, stem cell growth factors (AID 1073). The conditions noted are these: Notch2 binding, higher = more signal.
Chain of Neurogenic locus notch homolog protein 2 (Homo sapiens) (Q04721 whole entry, looked up, canonical isoform): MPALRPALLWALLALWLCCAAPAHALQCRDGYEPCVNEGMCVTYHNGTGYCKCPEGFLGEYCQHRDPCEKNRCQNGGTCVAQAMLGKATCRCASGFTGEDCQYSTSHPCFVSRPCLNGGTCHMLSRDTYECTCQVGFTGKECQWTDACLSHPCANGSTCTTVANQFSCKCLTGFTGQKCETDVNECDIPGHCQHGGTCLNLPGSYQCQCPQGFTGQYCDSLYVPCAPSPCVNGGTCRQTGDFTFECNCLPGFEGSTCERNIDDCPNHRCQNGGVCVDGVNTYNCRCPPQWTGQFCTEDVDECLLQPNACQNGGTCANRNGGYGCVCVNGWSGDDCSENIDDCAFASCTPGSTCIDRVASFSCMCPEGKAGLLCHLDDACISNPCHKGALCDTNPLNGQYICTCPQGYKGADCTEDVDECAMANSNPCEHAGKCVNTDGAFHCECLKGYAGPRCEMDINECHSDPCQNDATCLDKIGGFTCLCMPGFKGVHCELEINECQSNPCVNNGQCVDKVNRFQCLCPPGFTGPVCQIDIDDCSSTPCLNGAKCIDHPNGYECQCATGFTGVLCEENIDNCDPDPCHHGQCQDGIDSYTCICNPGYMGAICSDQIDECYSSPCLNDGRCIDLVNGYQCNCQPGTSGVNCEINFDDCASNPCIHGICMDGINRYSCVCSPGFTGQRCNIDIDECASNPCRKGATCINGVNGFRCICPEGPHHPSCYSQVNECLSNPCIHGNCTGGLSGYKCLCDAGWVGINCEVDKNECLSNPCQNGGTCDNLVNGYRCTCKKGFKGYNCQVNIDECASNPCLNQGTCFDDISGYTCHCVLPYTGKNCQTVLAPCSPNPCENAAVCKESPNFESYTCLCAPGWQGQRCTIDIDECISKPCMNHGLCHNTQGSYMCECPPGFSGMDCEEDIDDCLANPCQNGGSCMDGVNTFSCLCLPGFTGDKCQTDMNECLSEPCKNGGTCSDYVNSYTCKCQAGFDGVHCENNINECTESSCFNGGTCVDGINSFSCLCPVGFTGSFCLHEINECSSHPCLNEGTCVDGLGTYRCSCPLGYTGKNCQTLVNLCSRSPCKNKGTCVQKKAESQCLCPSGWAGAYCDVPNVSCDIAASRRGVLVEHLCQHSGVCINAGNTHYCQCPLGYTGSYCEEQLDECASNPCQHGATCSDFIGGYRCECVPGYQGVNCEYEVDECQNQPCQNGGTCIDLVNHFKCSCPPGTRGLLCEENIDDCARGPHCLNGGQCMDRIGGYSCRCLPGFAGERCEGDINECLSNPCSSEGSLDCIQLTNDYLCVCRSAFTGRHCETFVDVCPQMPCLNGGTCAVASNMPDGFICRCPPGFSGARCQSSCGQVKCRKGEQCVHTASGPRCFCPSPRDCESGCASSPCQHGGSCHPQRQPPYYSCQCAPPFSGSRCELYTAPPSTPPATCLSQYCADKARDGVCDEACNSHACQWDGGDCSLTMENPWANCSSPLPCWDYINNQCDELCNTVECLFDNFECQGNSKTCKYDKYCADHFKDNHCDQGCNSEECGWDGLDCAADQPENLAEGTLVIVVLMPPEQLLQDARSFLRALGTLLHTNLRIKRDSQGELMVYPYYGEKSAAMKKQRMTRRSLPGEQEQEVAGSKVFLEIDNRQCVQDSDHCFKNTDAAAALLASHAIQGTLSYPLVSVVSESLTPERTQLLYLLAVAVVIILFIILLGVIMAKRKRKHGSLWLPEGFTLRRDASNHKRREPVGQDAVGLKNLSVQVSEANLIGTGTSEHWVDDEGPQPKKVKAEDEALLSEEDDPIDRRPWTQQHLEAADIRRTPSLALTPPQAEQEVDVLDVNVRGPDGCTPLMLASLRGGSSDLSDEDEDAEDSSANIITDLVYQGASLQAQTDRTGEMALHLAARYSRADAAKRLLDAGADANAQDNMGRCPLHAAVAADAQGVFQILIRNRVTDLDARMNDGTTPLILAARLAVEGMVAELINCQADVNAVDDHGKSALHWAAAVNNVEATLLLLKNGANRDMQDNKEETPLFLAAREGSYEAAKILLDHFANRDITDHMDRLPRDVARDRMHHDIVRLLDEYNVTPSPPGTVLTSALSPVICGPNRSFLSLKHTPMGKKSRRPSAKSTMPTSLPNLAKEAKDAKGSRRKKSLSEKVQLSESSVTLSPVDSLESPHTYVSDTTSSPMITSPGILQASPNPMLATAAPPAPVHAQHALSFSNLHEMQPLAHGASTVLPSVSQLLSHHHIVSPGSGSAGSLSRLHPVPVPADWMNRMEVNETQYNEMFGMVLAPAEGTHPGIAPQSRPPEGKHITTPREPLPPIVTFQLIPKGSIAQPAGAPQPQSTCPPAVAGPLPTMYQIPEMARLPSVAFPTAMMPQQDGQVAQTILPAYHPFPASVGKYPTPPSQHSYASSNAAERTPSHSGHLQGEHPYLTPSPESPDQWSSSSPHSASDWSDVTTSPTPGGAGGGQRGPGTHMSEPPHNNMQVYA
Experiment [6] addresses Pro-neuregulin-1, membrane-bound isoform (Homo sapiens) (UniProt Q02297). The experiment in a line: NRG1 binders on small-molecule microarrays, primary screen, psychiatric disease protein project, biochemical, small-molecule microarray, fluorescence 635/667 (AID 1075).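 Also: score combines 667 nm spot fluorescence with signal to noise.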 To be noted: NRG1 binding, 635 nm fluorescence, higher = more signal.
Experiment [7] relates to Neuregulin-1 EGF-like domain. The experiment is described as follows: binders of neuregulin-1 EGF-like domain, primary screen, biochemical, small-molecule microarray, 635 nm fluorescence (AID 1081).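 Also: binding of the protein to compounds printed on small-molecule microarray slides.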 The conditions noted are these: small-molecule microarray binding, higher = more signal.
The nature of experiment [8]: FRG1 promoter luciferase signal modulators, primary screen, FRG1 inhibition for FSHD, cell-based, C2C12 myotubes, firefly/Renilla luciferase, luminescence (AID 1084). To be noted: higher = more signal, called active from +8 up or from −8 down.
The nature of experiment [9]: binders of probe aFST on microarray, primary screen, stem cell growth factor project, biochemical, small-molecule microarray, fluorescence 635/667 (AID 1086).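 Also: score merges 667 nm fluorescence with signal-to-noise of each printed compound spot.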 The conditions noted are these: higher = more signal.
Experiment [10] can be described thus: binders of probe aHhip on microarray, primary screen, stem cell growth factor project, biochemical, small-molecule microarray, fluorescence 635/667 (AID 1087).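 Also: score merges spot fluorescence at 667nm with spot signal to noise ratio.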 To be noted: higher = more signal.
Experiment [11] concerns PRMT1 (protein arginine N-methyltransferase 1). The experiment in a line: PRMT1 binders on small-molecule microarrays, primary screen, biochemical, small-molecule microarray, 635 nm fluorescence (AID 1088).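 Also: binding of Prmt1 protein to compounds spotted on small-molecule microarray slides.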 To be noted: small-molecule microarray binding, higher = more signal.
Experiment [12] in a line: yeast growth modulation, basal conditions, primary screen, YJM789 clinical isolate, OD600, 24 h (AID 1089).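 Also: growth of clinical yeast isolate S. cerevisiae YJM 789 seeded 1000 cells per well; test concentration not given here.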 To be noted: S. cerevisiae YJM789 growth, higher = more signal, called active from +8 up or from −8 down.
Experiment [13] in a line: fission yeast growth modulation, primary screen, strain 972, OD600, 24 h, no modulator (AID 1090).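 Also: basal condition with compound alone and no growth modifier present; test concentration not given here.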 To be noted: S. pombe 972 growth, higher = more signal, called active from +8 up or from −8 down.
A short description of experiment [14]: S. cerevisiae growth modulation with rapamycin, primary screen, strain BY4716, OD600, 96 h (AID 1091). Also: test concentration not given here. The conditions noted are these: higher = more signal, called active from +8 up or from −8 down.
Experiment [15] concerns the target Torsin-1A-interacting protein 2 (Homo sapiens) (UniProt Q8NFQ8). The experiment is described as follows: LULL1 binders on small-molecule microarray, primary screen, cell lysate, human LULL1 lysate, 635/667 nm fluorescence (AID 1092).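 Also: probe is lysate of COS7 cells overexpressing human LULL1; score merges per-feature 667 nm fluorescence with signal-to-noise.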 To be noted: hLULL1 lysate binding, 635 nm fluorescence, higher = more signal.
Experiment [16] is described as follows: E. coli growth modulation, two-sided OD650, primary screen, E. coli filamentation project, strain DRC41, 24 h (AID 1093).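 Also: MC1000 strain lacking acrAB efflux and sulA so SOS filamentation is blocked; test concentration not given here.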 To be noted: OD650, 24 h, higher = more signal, called active from +8 up or from −8 down.
Experiment [17] in a line: small-molecule microarray binders of probe aLefty2, primary screen, biochemical, biotinylated probe, 635/667 nm fluorescence (AID 1094).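 Also: score merges spot fluorescence near 667 nm with spot signal-to-noise ratio.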 The conditions noted are these: higher = more signal.
Experiment [18] has as its system Noggin (protein binding on small-molecule microarray). The experiment is described as follows: Noggin binders on small-molecule microarray, primary screen, biochemical, 635/667 nm fluorescence (AID 1095).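 Also: score merges 667 nm feature fluorescence with signal to noise over triplicate slides.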 To be noted: 635 nm fluorescence, higher = more signal.
For experiment [19], the target named is Neurogenic locus notch homolog protein 3 (Homo sapiens) (UniProt Q9UM47). The experiment in a line: NOTCH3 binders on small-molecule microarray, primary screen, biochemical, 635/667 nm fluorescence (AID 1096). The conditions noted are these: NOTCH3 binding, 635 nm fluorescence, higher = more signal.
The nature of experiment [20]: small-molecule microarray binders of probe aEGFR, primary screen, biochemical, biotinylated probe, 635/667 nm fluorescence (AID 1097).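 Also: probe is a biotinylated anti-EGFR antibody binding compounds printed on slides; score combines fluorescence near 667 nm and signal to noise of each spot.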 To be noted: higher = more signal.

Active and inactive are the calls of the source.

Chain of Torsin-1A-interacting protein 2 (Homo sapiens) (Q8NFQ8 whole entry, looked up): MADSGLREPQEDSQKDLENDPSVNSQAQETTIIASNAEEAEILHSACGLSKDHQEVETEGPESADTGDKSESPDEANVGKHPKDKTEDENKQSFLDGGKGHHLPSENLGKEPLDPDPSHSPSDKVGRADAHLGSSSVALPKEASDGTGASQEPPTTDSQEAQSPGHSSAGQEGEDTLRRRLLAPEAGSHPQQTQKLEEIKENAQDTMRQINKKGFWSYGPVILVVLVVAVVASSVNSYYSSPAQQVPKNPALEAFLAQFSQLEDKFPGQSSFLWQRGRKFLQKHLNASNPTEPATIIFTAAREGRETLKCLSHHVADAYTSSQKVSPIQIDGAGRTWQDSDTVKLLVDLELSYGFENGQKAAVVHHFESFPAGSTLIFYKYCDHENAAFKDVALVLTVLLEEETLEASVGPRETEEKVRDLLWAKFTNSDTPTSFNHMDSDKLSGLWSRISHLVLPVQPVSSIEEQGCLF
Chain of Pro-neuregulin-1, membrane-bound isoform (Homo sapiens) (Q02297 whole entry, looked up, the tested form may be a part, canonical isoform): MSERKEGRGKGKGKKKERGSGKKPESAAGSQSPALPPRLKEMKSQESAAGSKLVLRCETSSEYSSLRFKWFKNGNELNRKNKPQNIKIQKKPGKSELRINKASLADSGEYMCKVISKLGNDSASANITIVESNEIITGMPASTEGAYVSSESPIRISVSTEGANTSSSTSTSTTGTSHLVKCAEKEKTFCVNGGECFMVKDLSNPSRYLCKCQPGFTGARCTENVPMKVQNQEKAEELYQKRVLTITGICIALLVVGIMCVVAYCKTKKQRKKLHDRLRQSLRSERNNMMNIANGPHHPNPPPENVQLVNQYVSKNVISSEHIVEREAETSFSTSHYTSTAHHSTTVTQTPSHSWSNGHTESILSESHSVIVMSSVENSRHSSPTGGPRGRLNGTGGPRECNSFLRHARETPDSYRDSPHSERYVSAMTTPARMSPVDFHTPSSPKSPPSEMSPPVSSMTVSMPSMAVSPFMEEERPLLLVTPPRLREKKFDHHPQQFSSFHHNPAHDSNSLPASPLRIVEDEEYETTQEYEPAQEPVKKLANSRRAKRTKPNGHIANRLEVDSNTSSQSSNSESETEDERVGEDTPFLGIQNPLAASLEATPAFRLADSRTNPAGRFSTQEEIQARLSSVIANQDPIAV

Consider `C=CC[C@@]1(C(N)=O)N=C(c2ccc(OCCCO)cc2)O[C@@H]1c1ccccc1N=[N+]=[N-]`, for which the composite z-score in experiment [1] is 1.68; in experiment [2], 0.444; in experiment [3], 0.069; in [4] it was 1.08; in [5], 1.13; in experiment [6], 1.5. The composite z-score in experiment [7] amounted to 1.34; in [9], 1.03; in experiment [10] it was 0.0769; in experiment [11], 1.14; in [15], 2.44; in experiment [17], 0.429. Further, the composite z-score in experiment [18] is 0.404; in experiment [19] it was -0.299; in experiment [20] it was 0.317. Also, the z-score in [8] was 2.64 (inactive); in experiment [12] it was -0.545 (inactive); in experiment [13] it was 0.0584 (inactive); in [14] it was -1.15 (inactive); in experiment [16] it was 1.4 (inactive).

For `Cc1ccc(S[C@]2(C(=O)NCCN3CCOCC3)CC(=O)N(C3CCCCC3)[C@@H]2c2ccc(CO)cc2)cc1`, the composite z-score in [1] is -0.0386; in experiment [2] it was -0.439; in experiment [3], -0.158; in experiment [4] it was 0.123; in [5], 0.825; in experiment [6] it was 1. Further, the composite z-score in experiment [7] is 1.09; in experiment [9], 0.283; in experiment [10], -0.0645; in [11], 1.05; in experiment [15], 3.05; in experiment [17] it was -0.072. Besides, the values for the composite z-score in experiment [18], in experiment [19] and in [20] were 0.218, 0.404 and -0.111, respectively. The z-score in experiment [8] is 0.046 (inactive); in experiment [12], -0.0801 (inactive); in [13], -0.134 (inactive); in [14] it was -0.942 (inactive); in [16], -0.114 (inactive).

As for `COC(=O)[C@@]1(Cc2ccc(OC)cc2)[C@H]2c3cc(C(=O)N4CCCC4)n(C[C@H](O)CO)c3C[C@H]2CN1C(=O)c1ccccc1`, the composite z-score in experiment [1] was 0.288; in experiment [2], -0.0909; in experiment [3] it was 0.198; in experiment [4], 0.673; in [5] it was 1.13; in experiment [6], 1.17. Moreover, the composite z-score in experiment [7] was 0.531; in experiment [9], 0.488; in experiment [10], 0.0749; in experiment [11] it was -0.448; in experiment [15], 2.4; in experiment [17], 0.0069. The composite z-score in experiment [18] was -0.533; in [19] it was 0.355; in experiment [20] it was -0.175. Moreover, the z-score in experiment [8] was 1.13 (inactive); in [12] it was 0.659 (inactive); in [13], 1.13 (inactive); in [14] it was 0.454 (inactive); in experiment [16] it was -0.0765 (inactive).

Take `Cc1ccc(C(C)CC(O)C2C=CC3C(=O)NC(=O)C3N2Nc2ccccn2)o1` (stereo not given): the composite z-score in [1] was -0.0428; in experiment [2], 0.573; in experiment [3], -0.0951; in experiment [4] it was 0.174; in [5], -0.0116; in [6], 0.753. Besides, the composite z-score in experiment [7] is 0.845; in [9] it was 0.0821; in experiment [10] it was -0.249; in experiment [11], 1.09; in experiment [15], 1.94; in experiment [17], -0.0225. Besides, the composite z-score in experiment [18] was 0.312; in [19] it was -0.233; in experiment [20] it was -0.0302. For the same compound, the z-score was 0.327 (inactive) in [8]; 0.633 (inactive) in experiment [12]; 0.0293 (inactive) in experiment [13]; 0.124 (inactive) in [14]; 0.504 (inactive) in [16].

Regarding `CO[C@H]1O[C@H](CO)[C@@H](OC(=O)Nc2cccc(F)c2)[C@H](OC(=O)Nc2ccccc2-c2ccccc2)[C@@H]1OC(=O)Nc1ccccc1-c1ccccc1`, the composite z-score in experiment [1] was -0.217; in experiment [2], 0.568; in experiment [3], 0.111; in experiment [4], 0.669; in [5], 1.65; in experiment [6] it was 1.75. Also, the composite z-score in experiment [7] was 1.29; in experiment [9], 1.02; in experiment [10], -0.374; in experiment [11], 1.55; in experiment [15], 3.34; in [17], 0.134. The composite z-score in [18] was 0.615; in experiment [19] it was 1.05; in experiment [20], -0.013. In addition, the z-score in experiment [8] was 1.16 (inactive); in experiment [12], 2.1 (inactive); in experiment [13], 1.88 (inactive); in experiment [14], -1.23 (inactive); in [16] it was 0.675 (inactive).
